Experimental data reported in PubChem BioAssay AID588689 (Southern Research Specialized Biocontainment Screening …, 2011).
The whole screen tested about 340,000 compounds, of which about 1,000 (0.29%) were called active. No stated cut-off is given here; in the data, inconclusive means inhibition above about 29% without an active follow-up result; inactive means below that. Only a sample is shown. Entries with a potency or affinity are not part of this list.

Molecular target: Genome polyprotein (Dengue virus type 2 (strain 16681-PDK53)) (UniProt P29991)
Assay: flavivirus cap methylation enzyme inhibition – biochemical, confirmation dose response, primary screen (AID 588689)
Details: Dengue-2 NS5 methyltransferase capping enzyme assay, at 25 µM, stronger effect = higher value
[1] = measured here: pilot screen replicate inhibition

Sequence of Genome polyprotein (Dengue virus type 2 (strain 16681-PDK53)) (P29991 whole entry, looked up): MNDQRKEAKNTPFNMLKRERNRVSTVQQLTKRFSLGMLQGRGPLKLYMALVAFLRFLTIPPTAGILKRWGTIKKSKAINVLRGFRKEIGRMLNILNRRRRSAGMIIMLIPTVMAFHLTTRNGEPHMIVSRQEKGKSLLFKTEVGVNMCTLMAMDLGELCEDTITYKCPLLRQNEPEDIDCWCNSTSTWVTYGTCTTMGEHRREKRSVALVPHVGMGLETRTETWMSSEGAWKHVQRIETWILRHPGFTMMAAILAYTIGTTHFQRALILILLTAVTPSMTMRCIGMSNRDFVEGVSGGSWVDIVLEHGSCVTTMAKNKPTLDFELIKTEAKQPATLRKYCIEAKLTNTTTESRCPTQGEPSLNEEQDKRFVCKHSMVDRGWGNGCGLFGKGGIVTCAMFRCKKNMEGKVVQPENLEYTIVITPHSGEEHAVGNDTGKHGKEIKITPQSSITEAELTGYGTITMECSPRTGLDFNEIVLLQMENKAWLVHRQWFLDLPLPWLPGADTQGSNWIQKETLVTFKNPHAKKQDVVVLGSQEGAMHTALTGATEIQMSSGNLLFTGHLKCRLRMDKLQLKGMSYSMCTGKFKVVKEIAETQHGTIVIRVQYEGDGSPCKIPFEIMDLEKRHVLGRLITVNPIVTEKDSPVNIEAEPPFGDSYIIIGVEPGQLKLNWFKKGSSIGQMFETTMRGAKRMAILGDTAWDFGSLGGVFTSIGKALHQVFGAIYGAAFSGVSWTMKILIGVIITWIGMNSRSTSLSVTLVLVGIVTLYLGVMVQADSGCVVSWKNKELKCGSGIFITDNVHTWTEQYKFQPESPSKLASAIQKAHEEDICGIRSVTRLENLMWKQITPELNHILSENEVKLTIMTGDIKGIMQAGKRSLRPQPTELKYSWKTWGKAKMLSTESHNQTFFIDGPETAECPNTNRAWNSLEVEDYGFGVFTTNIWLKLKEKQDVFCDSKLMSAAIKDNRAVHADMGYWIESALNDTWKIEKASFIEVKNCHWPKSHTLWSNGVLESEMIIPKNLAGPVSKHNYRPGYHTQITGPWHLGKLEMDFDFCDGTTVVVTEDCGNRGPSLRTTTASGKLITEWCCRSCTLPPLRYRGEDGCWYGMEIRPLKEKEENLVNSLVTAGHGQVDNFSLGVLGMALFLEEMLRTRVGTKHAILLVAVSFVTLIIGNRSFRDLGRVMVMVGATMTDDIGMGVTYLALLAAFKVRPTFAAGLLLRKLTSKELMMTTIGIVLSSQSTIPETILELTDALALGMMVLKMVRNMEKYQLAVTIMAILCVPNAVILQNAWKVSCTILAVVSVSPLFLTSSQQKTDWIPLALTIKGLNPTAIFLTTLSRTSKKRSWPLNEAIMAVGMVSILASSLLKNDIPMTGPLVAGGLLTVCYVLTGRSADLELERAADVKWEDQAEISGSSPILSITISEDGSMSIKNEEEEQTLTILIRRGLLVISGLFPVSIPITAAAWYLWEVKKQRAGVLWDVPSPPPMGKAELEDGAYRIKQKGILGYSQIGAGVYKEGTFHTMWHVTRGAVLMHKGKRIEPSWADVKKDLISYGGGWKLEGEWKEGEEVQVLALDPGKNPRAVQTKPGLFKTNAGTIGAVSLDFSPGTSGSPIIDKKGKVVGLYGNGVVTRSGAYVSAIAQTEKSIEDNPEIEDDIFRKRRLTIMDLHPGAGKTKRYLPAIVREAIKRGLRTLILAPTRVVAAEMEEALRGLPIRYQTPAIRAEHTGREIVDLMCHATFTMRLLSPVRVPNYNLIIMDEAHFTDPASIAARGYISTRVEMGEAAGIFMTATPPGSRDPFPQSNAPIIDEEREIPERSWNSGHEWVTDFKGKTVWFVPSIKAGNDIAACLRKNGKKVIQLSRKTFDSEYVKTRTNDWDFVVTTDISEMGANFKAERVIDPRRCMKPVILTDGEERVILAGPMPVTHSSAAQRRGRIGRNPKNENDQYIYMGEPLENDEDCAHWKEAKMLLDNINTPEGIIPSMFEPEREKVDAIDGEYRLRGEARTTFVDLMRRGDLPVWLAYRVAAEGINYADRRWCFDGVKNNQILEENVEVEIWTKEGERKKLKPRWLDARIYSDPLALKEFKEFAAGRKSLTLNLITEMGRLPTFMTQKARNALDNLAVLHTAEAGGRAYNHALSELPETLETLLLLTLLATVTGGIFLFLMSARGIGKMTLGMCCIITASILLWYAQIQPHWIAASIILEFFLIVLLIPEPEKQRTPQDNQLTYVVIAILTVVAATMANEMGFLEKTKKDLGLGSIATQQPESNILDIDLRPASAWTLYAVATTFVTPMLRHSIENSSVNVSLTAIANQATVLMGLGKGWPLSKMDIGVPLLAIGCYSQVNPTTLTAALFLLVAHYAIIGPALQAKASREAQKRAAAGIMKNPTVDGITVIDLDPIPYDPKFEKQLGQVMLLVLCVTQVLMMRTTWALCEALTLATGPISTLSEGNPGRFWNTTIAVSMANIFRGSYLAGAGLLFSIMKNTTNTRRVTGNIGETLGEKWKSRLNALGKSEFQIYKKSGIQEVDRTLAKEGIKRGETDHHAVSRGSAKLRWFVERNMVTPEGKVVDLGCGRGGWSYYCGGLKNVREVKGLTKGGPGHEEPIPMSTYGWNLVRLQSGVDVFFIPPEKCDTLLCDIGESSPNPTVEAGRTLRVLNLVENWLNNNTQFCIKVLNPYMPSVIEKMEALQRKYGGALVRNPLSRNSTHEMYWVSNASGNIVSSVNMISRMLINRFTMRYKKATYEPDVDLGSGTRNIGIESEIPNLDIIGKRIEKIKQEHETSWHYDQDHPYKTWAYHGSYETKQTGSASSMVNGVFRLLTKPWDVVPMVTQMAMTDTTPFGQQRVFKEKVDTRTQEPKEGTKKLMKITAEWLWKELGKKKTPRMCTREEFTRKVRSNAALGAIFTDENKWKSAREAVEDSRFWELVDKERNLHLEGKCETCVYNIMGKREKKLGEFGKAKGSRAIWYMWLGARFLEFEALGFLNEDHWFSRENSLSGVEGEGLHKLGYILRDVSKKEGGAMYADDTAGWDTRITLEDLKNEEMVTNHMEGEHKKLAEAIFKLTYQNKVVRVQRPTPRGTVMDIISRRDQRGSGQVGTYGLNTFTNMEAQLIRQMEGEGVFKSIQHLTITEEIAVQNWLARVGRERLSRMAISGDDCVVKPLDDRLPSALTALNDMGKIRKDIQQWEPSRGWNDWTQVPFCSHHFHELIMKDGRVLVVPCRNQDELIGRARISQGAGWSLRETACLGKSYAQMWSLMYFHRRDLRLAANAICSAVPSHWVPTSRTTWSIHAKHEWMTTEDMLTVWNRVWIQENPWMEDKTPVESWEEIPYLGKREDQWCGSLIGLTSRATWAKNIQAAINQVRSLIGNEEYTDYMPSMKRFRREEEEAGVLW

SMILES	inhibition	inhibition [1] [%]
COC(=O)c1c(C(=O)OC)c(-c2ccccc2)n2c1CCC2	1.6% (inactive)	–
O=C(O)/C(=C\c1ccc(Cl)c([N+](=O)[O-])c1)c1ccc(S(=O)(=O)N2CCCC2)s1	0.37% (inactive)	–
O=C(O)/C(=C/c1ccc(Cl)c([N+](=O)[O-])c1)c1ccc(S(=O)(=O)N2CCCCC2)s1	15.9% (inactive)	–
O=C(CN1C(=O)C2CCCCC2C1=O)OCC(=O)c1ccc(Cl)s1 (stereo unspecified)	-7.27% (inactive)	–
O=S(=O)(c1ccc(=S)[nH]c1)N1CCOCC1	-8.4% (inactive)	–
COC(=O)c1cccc(NC(=O)C2CCCN2C(=O)c2cccs2)c1 (stereo unspecified)	-0.73% (inactive)	–
Cc1cc(C(=O)N/N=C2/CC(C)CC(C)(C)C2)c(C)o1 (stereo unspecified)	-5.92% (inactive)	–
CC1(C)CC(=O)C2=C(C1)c1c(ccc3ccccc13)NC2c1ccc(C(=O)O)cc1 (stereo unspecified)	2.04% (inactive)	–
CC1(C)CC(=O)C2=C(C1)c1c(ccc3ccccc13)NC2c1ccco1 (stereo unspecified)	-4.19% (inactive)	–
COc1ccc(S(=O)(=O)N2CCN(c3ccccc3OC)CC2)cc1C(=O)N1CCCCC1	-9.14% (inactive)	–
O=C(COc1ccc(Br)cc1)NNC(=S)NC(=O)c1ccccc1[N+](=O)[O-]	10.8% (inactive)	–
Cc1ccccc1OCC(=O)NNC(=S)NC(=O)c1ccccc1[N+](=O)[O-]	-8.89% (inactive)	–
Cc1ccsc1CN(C)Cc1nc(C2CC2)no1	1.78% (inactive)	–
CSc1ccc(C=NNc2ccc(S(=O)(=O)Nc3ccccc3C(=O)O)cc2[N+](=O)[O-])cc1	18.3% (inactive)	–
CCOc1ccc(C=NNc2ccc(S(=O)(=O)Nc3ccccc3C(=O)O)cc2[N+](=O)[O-])cc1OC	7.77% (inactive)	–
COc1ccccc1NS(=O)(=O)c1ccc(N/N=C/c2c(C)nn(-c3ccccc3)c2N2CCCC2)c([N+](=O)[O-])c1	0.96% (inactive)	–
CCOc1cccc(C=NNc2ccc(S(=O)(=O)Nc3ccccc3C(=O)O)cc2[N+](=O)[O-])c1O	9.55% (inactive)	–
CCN(Cc1ccccc1)C(=O)c1ccc(C(=O)N(CC)Cc2ccccc2)cc1	-1.55% (inactive)	–
CCc1nc(SCc2ccccc2)n[nH]1	8.1% (inactive)	–
Cc1cc(C(F)(F)F)c(C#N)c(SCC(=O)NC(C)(C)C)n1	-2.7% (inactive)	4.83
COc1cccc(O)c1CN1CCC(n2nccc2NC(=O)c2ccc3c(c2)OCO3)CC1	-3.24% (inactive)	–
CCCCSc1n[nH]c(N)n1	-2.73% (inactive)	–
COc1cccc(NC(=O)Cc2nnc(SCC(=O)NC3=NCCS3)n2C)c1	-1.78% (inactive)	–

SMILES	inhibition	inhibition [1] [%]
CCOc1cc(C(=O)N2CCN=C2SC)cc(OCC)c1OCC	-0.73% (inactive)	–
CCCCCCN1C[C@H](n2cc(C3CC3)nn2)[C@@H](O)C[C@@H]1c1ccc(C)cc1	0% (inactive)	–
COc1ccc(NC2=NCCC(=O)N2Cc2cccs2)cc1	3.14% (inactive)	–
CN(C)/N=C/c1c(O)ccc2ccccc12	10.4% (inactive)	–
OCC(CO)(CO)N=Cc1c(O)ccc2ccccc12	24.8% (inactive)	–
COc1ccc(NC(=O)/C=C/c2ccccc2)c([N+](=O)[O-])c1	-2.2% (inactive)	–
CC(=O)N1c2ccccc2NC2=C(C(=O)CCC2)C1c1ccco1 (stereo unspecified)	9.11% (inactive)	–
O/N=C/c1cc(Br)ccc1OCc1ccc(F)cc1	-7.14% (inactive)	–
CCn1c(C)cc(/C=C2/SC(=S)N(CC(=O)O)C2=O)c1C	-89.8% (inactive)	–
O=[N+]([O-])c1ccc(COc2ccc(Br)cc2CN2CCOCC2)cc1	-3.16% (inactive)	–
Cn1cccc1/C=C1/SC(=S)N(CC(=O)O)C1=O	3.63% (inactive)	–
O=C(O)CCN1C(=O)/C(=C\c2ccc(OCc3ccccc3)c(OCc3ccccc3)c2)SC1=S	8.45% (inactive)	–
Cn1cccc1/C=C1\SC(=S)N(CC(=O)O)C1=O	-7.69% (inactive)	–
O=C1CCc2cc(S(=O)(=O)Nc3ccccc3)cc3c2N1CCC3	-5.11% (inactive)	–
CCOc1cccc(N2CCN(CCNC(=O)Nc3ccc(C)cc3)CC2)c1C	-3.11% (inactive)	–
CC(C)N(C(=O)[C@H]1C[C@H](CC(=O)NCc2ccco2)C(=O)N2CCc3c([nH]c4cc(CCC(=O)N(C)C)ccc34)[C@]12C)C(C)C	-2.31% (inactive)	1.51
Cc1ccc(-c2nnn(CC(=O)N(c3ccccc3F)C(C(=O)NC3CCCC3)c3ccncc3)n2)o1 (stereo unspecified)	5.7% (inactive)	–
COC(=O)c1cc(COC(=O)c2nc3nccc(C)n3n2)oc1C	0% (inactive)	–
Clc1ccc(-c2csc(-c3ccno3)n2)cc1	-5.36% (inactive)	–
O=[N+]([O-])c1ccc(NCCCN2CCOCC2)c([N+](=O)[O-])c1	-5.47% (inactive)	–
COc1ccc(CC(=O)Nc2ccc(S(=O)(=O)Nc3cc(OC)nc(OC)n3)cc2)cc1	23.3% (inactive)	–
O=C(O)CCCC(=O)N1CCc2cc(S(=O)(=O)N3CCc4ccccc43)ccc21	-4.13% (inactive)	–
O=C1CCCCC1(O)Cc1ccc2c(c1)OCO2 (stereo unspecified)	-3.89% (inactive)	–

SMILES	inhibition	inhibition [1] [%]
O=c1cc(-c2ccccc2)oc2cccc(O)c12	-5.07% (inactive)	–
O=c1cc(-c2ccccc2)oc2cc(O)cc(O)c12	-12.6% (inactive)	–
CC(=O)c1cc2c(cc1NC(=O)Cc1ccsc1)OCO2	-0.37% (inactive)	–
O=C(C1CC(c2cccc(Br)c2)=NO1)N1CCc2ccccc2C1 (stereo unspecified)	-3.92% (inactive)	–
Cc1cccc(OCCn2nc(C(=O)O)c3ccccc3c2=O)c1	2.68% (inactive)	–
O=C(O)c1cccc([N+](=O)[O-])c1C(=O)Nc1cccc2ccccc12	-2.72% (inactive)	–
O=C(Nc1cccc2ccccc12)c1cccc([N+](=O)[O-])c1	-4.08% (inactive)	–
COc1cc(CN=Cc2c(O)n(Cc3ccccc3)c(=S)[nH]c2=O)cc(OC)c1	10.8% (inactive)	–
COc1c(O)ccc(/C=N/NC(=O)c2ccc3c(c2)OCCO3)c1[N+](=O)[O-]	2.38% (inactive)	–
COc1c(O)ccc(/C=N\NC(=O)c2ccc3c(c2)OCO3)c1[N+](=O)[O-]	12.7% (inactive)	–
O=C(c1cc(-c2ccncc2)nc2ccc(Cl)cc12)N1CCN(C(=O)C2CCCO2)CC1 (stereo unspecified)	-1.35% (inactive)	–
COC1=CC(=O)C=C(OC)C1=O	-8.21% (inactive)	–
CC/C=C\C/C=C\C/C=C\CCCCCCCC(=O)O	2.2% (inactive)	–
CN(CC(=O)Nc1ccccc1Cl)C(=O)CSc1nnc(-c2ccco2)o1	-1.47% (inactive)	–
CN1CCN(NC(=O)c2cc(S(=O)(=O)N3CCOCC3)c(Cl)cc2Cl)CC1	1.45% (inactive)	–
O=C(NC(C(=O)c1ccccc1)N1CCOCC1)c1cccs1 (stereo unspecified)	-6.21% (inactive)	–
CCCCN1C(=O)N(CCc2ccc(F)cc2)S(=O)(=O)c2cc(C(F)(F)F)ccc21	-0.33% (inactive)	1.51
COc1ccc2nc3ccccc3nc2c1N	40.2% (inactive)	–
Cc1cccc2nc3ccccc3nc12	-0.76% (inactive)	–
NC(=O)c1ccc(=O)n(Cc2ccc(F)c(F)c2)c1	-1.31% (inactive)	–
Cc1cc(C(c2ccc(O)cc2)c2cc(C)c(O)cc2C)c(C)cc1O	-0.79% (inactive)	–
Cc1ccc(N)cc1O	-2.91% (inactive)	–
Cc1ccc(CNC(=O)C(C(=O)NCc2ccc(C)o2)c2ncc(C(F)(F)F)cc2Cl)o1	-13.8% (inactive)	–

SMILES	inhibition	inhibition [1] [%]
COc1ccc(Br)cc1/C=C/C(=O)NC(=S)Nc1ccc(CN2CCOCC2)cc1	-10.4% (inactive)	–
COc1ccc(Br)cc1C(=O)NC(=S)Nc1ccc(Cl)c(C(=O)O)c1	4.69% (inactive)	–
c1ccc(NN=C2c3ccccc3-c3ccccc32)cc1	-1.94% (inactive)	–
CC1(C)OC(=O)C(=NNc2ccccc2)C(=O)O1	-0.73% (inactive)	–
COc1ccc(N(C)C(=O)c2ccc3c(c2)nnn3C)cc1	-4.51% (inactive)	–
O=C(CN1CCOCC1)Nc1ccccc1NC(=O)C1CCN(c2ncccn2)CC1	-11.3% (inactive)	–
COC(=O)[C@@]1(Cc2ccccc2)[C@H]2C(=O)N(C)C(=O)[C@H]2[C@H]2CN=C(SCc3ccc(C)cc3)N21	1.99% (inactive)	0.61
N/C(=N\OC(=O)c1ccco1)c1ccc(Br)cc1	-5.29% (inactive)	–
Cc1csc(/C(=N/OC(=O)c2ccco2)C(N)=O)n1	-32.5% (inactive)	–
O=C(CCCOc1cccc(Br)c1)NCCOc1ccccc1	-4.07% (inactive)	–
Cn1c(=O)c2sccc2n(CC(=O)NCCC2=CCCCC2)c1=O	-7.27% (inactive)	–
CCN(CC)Cc1nc2c(c(=O)[nH]1)C1(CCCCC1)Cc1ccccc1-2	-5.55% (inactive)	–
COC(=O)c1ccc(N2NC(=O)/C(=C/c3ccc(OC)c(OC)c3)C2=O)cc1	34.3% (inactive)	–
O=C1NN(c2cccc(Br)c2)C(=O)/C1=C/c1ccc(-c2cc([N+](=O)[O-])ccc2O)o1	70.1% (inactive)	–
COC(=O)c1ccc(N2NC(=O)/C(=C/c3cc(OC)c(O)c(OC)c3)C2=O)cc1	-24.8% (inactive)	–
O=Cc1ccc(-c2ccccc2C(=O)O)o1	-2.22% (inactive)	–
COc1ccc(NC(=O)/C(C#N)=C/c2ccc(-c3ccc(Cl)c(C(=O)O)c3)o2)cc1	3.44% (inactive)	–
Cc1nnc(NC(=O)c2ccc3c(c2)OCO3)s1	8.19% (inactive)	–
Cc1noc(C)c1CSCC(=O)Nc1nc2ccc(S(C)(=O)=O)cc2s1	-2.95% (inactive)	–
N#CCC(=O)N/N=C/c1ccc(OS(=O)(=O)c2ccccc2)cc1	-3.76% (inactive)	-2.42
COC(=O)Cn1c(CCS(=O)(=O)c2ccc(Cl)cc2)nc2ccccc21	-5.46% (inactive)	–
Cc1ccc(-c2cnc3ccccc3n2)cc1C	-6.51% (inactive)	–
